From PubChem BioAssay (Tox21)
Results filed as inconclusive are left out. Calls of active or inactive are those of the source. Unless noted, calls follow the shape of the dose curve; as a rule, active = well fitted curve in the direction sought with a large enough effect in the repeat runs; inconclusive = weak or mixed curves; inactive = no such curve, though single readings can be large; an effect the other way counts as inactive or inconclusive.

How the values were obtained:
[1] = qHTS assay for small molecule agonists of the p53 signaling pathway (AID 651631; calls by dose curve; also: nearly all actives have a fitted effect of over 15% in size)
Procedure, shortened: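 Testing took place in human colorectal HCT-116 cells with stable p53RE-driven beta-lactamase. After 16 h of compound exposure at 37 °C, a FRET substrate was added and fluorescence recorded 2 h later.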

[2] = qHTS assay for small molecules that induce genotoxicity in human embryonic kidney cells expressing luciferase-tagged ATAD5 (AID 651632); also: nearly all actives have a fitted effect of over 15% in size
Procedure, shortened: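 DMSO vehicle served as the control. HEK293T reporter cells, 16 hr at 37C, then 30 min Amplite at room temperature; ATAD5 induction is measured as luciferase activity.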

[3] = qHTS assay for small molecule agonists of the p53 signaling pathway - cell viability (AID 651633; calls by dose curve; also: series mostly up to about 83 µM; nearly all actives have a fitted effect of over 30% in size)
Procedure, shortened: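 Viability counter-read: CellTiter-Glo luminescence (30 min, room temperature) in the same p53RE-bla plates. These plates had been exposed to compounds for 16 h at 37 C.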

[4] = qHTS assay for small molecules that induce genotoxicity in human embryonic kidney cells expressing luciferase-tagged ATAD5 - cell viability (AID 651634; calls by dose curve; also: nearly all actives have a fitted effect of over 25% in size)
Procedure, shortened: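 Here HEK293T cells with the ATAD5 luciferase reporter are incubated with test compounds for 15.5 hr, and cytotoxicity is then gauged by measuring protease activity in live cells using fluorescence.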

[5] = qHTS assay to test for compound auto fluorescence at 535 nm (green) in HepG2 cells (AID 720675)
[6] = qHTS assay to test for compound auto fluorescence at 460 nm (blue) in HEK293 cells (AID 720678)
Procedure, shortened: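 Cells were seeded and left to adhere for 4-5 hr at 37C. Compounds were then pin-transferred. After an overnight incubation at 37C under 5% CO2, intrinsic fluorescence at 405/460 nm was measured and referenced to triamterene.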

[7] = qHTS assay to test for compound auto fluorescence at 590 nm (red) in HEK293 cells (AID 720679)
Procedure, shortened: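 Each well held 2,000 HEK293 cells in medium containing 10% dialyzed FBS. Following 4-5 hr attachment at 37C, 23 nL test compound or DMSO was added; plates sat overnight, and red fluorescence (540/590nm) was recorded.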

[8] = qHTS assay to test for compound auto fluorescence at 535 nm (green) in HEK293 cells (AID 720680)
[9] = qHTS assay to test for compound auto fluorescence at 460 nm (blue) in HEK293 cell free culture (AID 720681)
Procedure, shortened: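 Blue fluorescence (Ex 405/Em 460 nm, triamterene-equivalent) was read immediately after pin transfer of compound or DMSO into medium (DMEM, 10% FBS) without cells.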

[10] = qHTS assay to test for compound auto fluorescence at 535 nm (green) in HEK293 cell free culture (AID 720682)
Procedure, shortened: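 DMEM + 10% FBS, cell-free; cpd or DMSO pinned in; Ex485/Em535 read; output as fluorescein-equivalent signal.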

[11] = qHTS assay to test for compound auto fluorescence at 590 nm (red) in HEK293 cell free culture (AID 720683)
Procedure, shortened: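 Red-channel autofluorescence of compounds in culture medium (DMEM, 10% FBS), no cells, measured at 540/590 nm. Rose Bengal sodium is the reference fluorophore for equivalence.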

[12] = qHTS assay to test for compound auto fluorescence at 590 nm (red) in HepG2 cell free culture (AID 720684)
Procedure, shortened: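 Cell-free; medium MEM + 10% FBS; compound or DMSO added by pintool; read Ex 540/Em 590 nm; Rose Bengal sodium as red reference fluorophore.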

[13] = qHTS assay to test for compound auto fluorescence at 460 nm (blue) in HepG2 cell free culture (AID 720685)
Procedure, shortened: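 Cell-free plates of MEM plus 10% FBS received 23 nL compound or DMSO vehicle; blue-channel (405/460 nm) intensity scored against triamterene as reference fluorophore.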

[14] = qHTS assay to test for compound auto fluorescence at 535 nm (green) in HepG2 cell free culture (AID 720686)
[15] = qHTS assay to test for compound auto fluorescence at 460 nm (blue) in HepG2 cells (AID 720687)
Procedure, shortened: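 Blue-channel autofluorescence (Ex/Em 405/460 nm, triamterene-equivalent) was measured after 1 hr compound exposure at 37 C, 5% CO2. Cells were HepG2, plated overnight at 37 C in MEM plus 10% FBS.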

[16] = target: Glucocorticoid receptor (Homo sapiens) (UniProt P04150); experiment: qHTS assay to identify small molecule agonists of the glucocorticoid receptor (GR) signaling pathway (AID 720691; active = well fitted activation curve with a large enough effect in the signal ratio in the repeat runs, not every such curve was filed as active; the % refers to the signal ratio)
Chain of Glucocorticoid receptor (Homo sapiens) (P04150 whole entry, looked up): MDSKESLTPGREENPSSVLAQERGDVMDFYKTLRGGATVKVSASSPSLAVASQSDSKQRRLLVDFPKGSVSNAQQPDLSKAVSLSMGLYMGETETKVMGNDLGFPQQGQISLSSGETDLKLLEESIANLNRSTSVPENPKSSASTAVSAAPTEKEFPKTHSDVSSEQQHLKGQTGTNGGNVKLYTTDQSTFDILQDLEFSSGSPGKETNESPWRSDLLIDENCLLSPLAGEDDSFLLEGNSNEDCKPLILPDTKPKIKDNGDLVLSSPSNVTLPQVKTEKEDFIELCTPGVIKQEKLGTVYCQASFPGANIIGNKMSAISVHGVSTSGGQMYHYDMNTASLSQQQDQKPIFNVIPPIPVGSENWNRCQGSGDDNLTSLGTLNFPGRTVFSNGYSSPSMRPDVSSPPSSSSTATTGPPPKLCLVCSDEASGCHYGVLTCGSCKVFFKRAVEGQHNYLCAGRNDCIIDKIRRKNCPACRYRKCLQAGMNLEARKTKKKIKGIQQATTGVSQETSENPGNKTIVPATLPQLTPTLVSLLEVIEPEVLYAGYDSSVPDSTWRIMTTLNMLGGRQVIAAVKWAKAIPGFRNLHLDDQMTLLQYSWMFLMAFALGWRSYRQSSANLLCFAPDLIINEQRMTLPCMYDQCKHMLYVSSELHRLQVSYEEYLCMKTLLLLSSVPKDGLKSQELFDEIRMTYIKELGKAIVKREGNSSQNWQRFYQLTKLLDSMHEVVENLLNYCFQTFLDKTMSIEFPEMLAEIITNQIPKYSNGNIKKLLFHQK
Procedure, shortened: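 Compounds in DMSO, alongside positive controls, were added to GR-bla HeLa reporter cells and incubated 18 h at 37 C; GRE-driven beta-lactamase was detected by fluorescence after 2 h with FRET substrate at room temperature.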

[17] = target: Glucocorticoid receptor (Homo sapiens) (UniProt P04150); experiment: qHTS assay to identify small molecule antagonists of the glucocorticoid receptor (GR) signaling pathway (AID 720692; active = well fitted inhibition curve with a large enough effect in the signal ratio in the repeat runs, not every such curve was filed as active; the % refers to the signal ratio)
Procedure, shortened: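 In a 1536-well cell format, compounds were added 4 h after seeding GR-bla HeLa cells, together with dexamethasone at 5 nM final; reporter activity was measured by FRET-substrate fluorescence following 18 h at 37 C.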

[18] = qHTS assay for small molecule disruptors of the mitochondrial membrane potential - cell viability (AID 720634; calls by dose curve;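 also: human HepG2 liver cancer cells; series mostly up to about 83 µM; nearly all actives have a fitted effect of over 20% in size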)
Procedure, shortened: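 Viability of HepG2 cells is scored from ATP content by luminescence; cells are exposed to compound for 1 hr at 37 C and 5% CO2, then dosed with m-MPI dye before the CellTiter-Glo reagent.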

[19] = qHTS assay for small molecule disruptors of the mitochondrial membrane potential (AID 720635)
Procedure, shortened: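 Mitochondrial membrane potential tracked with Mito-MPS dye, red aggregates (ex 540/em 590 nm) against green monomers (ex 490/em 535 nm). Compound treatment 1 hr at 37C, dye 30 min in HepG2.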

[20] = qHTS assay to test for compound auto fluorescence at 590 nm (red) in HepG2 cells (AID 720674)
Procedure, shortened: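 1 hr compound incubation on HepG2 cells, 37 C, 5% CO2; plate read ex 540 nm / em 590 nm; intensities reported as Rose Bengal sodium equivalents.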

Measured: Potency

O=C(O)C(O)[C@H](O)[C@@H](O)[C@H](O)[C@H](O)CO (some centres not stated)
not listed: [18] | [19] | [20]
inactive: all other assays above

CCCCN(CCO)CCO
not listed: [10] | [19] | [20]
inactive: all other assays above

CCCCOCC(C)OCC(C)O (configuration not stated)
not listed: [1] | [16] | [17]
inactive: all other assays above

Cc1ccc(Nc2ccc(O)c3c2C(=O)c2ccccc2C3=O)cc1
not listed: [16] | [17] | [18] | [19]
inactive: all other assays above

OC1OC[C@@H](O)[C@H](O)[C@H]1O (some centres not stated)
not listed: [6] | [16] | [17] | [19]
inactive: all other assays above

CCn1cc(C(=O)O)c(=O)c2cc(F)c(N3CCN(C)CC3)cc21
not listed: [16] | [17] | [19] | [20]
inactive: all other assays above

CCCC(C)C(=O)O (configuration not stated)
not listed: [16] | [17] | [19] | [20]
inactive: all other assays above

CCCCNc1ccccc1
not listed: [12] | [19] | [20]
inactive: all other assays above
